# Laboratory results published in PubChem BioAssay AID1332 (Southern Research Institute, 2008).
# Hit rate of the full screen: of about 1,100 compounds, about 170 (15%) were called active. No rule for the calls is given here. The list is a sample of the results. Non-standard residues stand in square brackets, D forms with d. Residues, ends and D or L forms follow the SMILES beside them. *: point of attachment. Sta = CC(C)C[C@H](N)[C@@H](O)CC(=O)O; Isovaleryl = CC(C)CC(=O)*
# Test: Mycobacterium tuberculosis H37Rv growth inhibition, confirmatory dose response, cytotoxicity (AID 1332);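 as to CC50: Vero cells exposed to compounds for 72 hours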;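 as to IC50: bacteria incubated 7 days before adding Alamar blue readout reagent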
# Conditions: M. tuberculosis H37Rv growth inhibition; CC50: measured here: Vero cell cytotoxicity; IC50: measured here: IC50 H37Rv replicates
Structure (SMILES),CC50 [µg/mL],IC50 [µg/mL],outcome
CN(C)CC/C=C1\c2ccccc2COc2ccccc21,–,> 20,inactive
Nc1ccc(S(=O)(=O)Nc2ncccn2)cc1,–,13.4,active
Nc1ccc(S(=O)(=O)NC(=O)c2ccccc2)cc1,–,> 20,inactive
O=C(CCCN1CCN(c2ccccn2)CC1)c1ccc(F)cc1,–,> 20,inactive
CN(C)CC/C=C1\c2ccccc2CSc2ccccc21,> 6,> 20,inactive
CC(C)(C)NC[C@@H](O)COc1cccc2c1CCCC2=O,–,> 20,inactive
CN1CCN(C(c2ccccc2)c2ccccc2)CC1,–,> 20,inactive
C[C@@H]1CC[C@H]2[C@@H](C)C(=O)O[C@@H]3OC4(C)CC[C@@H]1[C@]32OO4,–,> 20,inactive
C=C1CC[C@H](O)C/C1=C/C=C1\CCC[C@]2(C)[C@@H]([C@H](C)CCCC(C)C)CC[C@@H]12,–,> 20,inactive
NC(=O)N/N=C/c1ccc([N+](=O)[O-])o1,> 6,11.5,active
CC(C)(C)NC(=O)[C@@H]1C[C@@H]2CCCC[C@@H]2CN1C[C@@H](O)[C@H](Cc1ccccc1)NC(=O)[C@H](CC(N)=O)NC(=O)c1ccc2ccccc2n1,–,17.3,active
Cc1c(-c2ccccc2)oc2c(C(=O)OCCN3CCCCC3)cccc2c1=O,–,> 20,inactive
Cc1c(C)c2c(c(C)c1O)CCC(C)(C(=O)O)O2 (configuration not stated),–,> 20,inactive
CCCCOc1ccc(CC(=O)NO)cc1,> 6,> 20,inactive
O=C(CCNNC(=O)c1ccncc1)NCc1ccccc1,–,0.393,active
CC(C)n1c(/C=C/[C@H](O)C[C@H](O)CC(=O)O)c(-c2ccc(F)cc2)c2ccccc21,0.354,> 20,inactive
Cc1cc(-c2ccccc2)nnc1NCCN1CCOCC1,–,> 20,inactive
Cn1cnc([N+](=O)[O-])c1Sc1ncnc2nc[nH]c12,> 6,13.1,active
CCOC(=O)Oc1c(OC)cc(C(=O)O[C@@H]2C[C@@H]3CN4CCc5c([nH]c6cc(OC)ccc56)[C@H]4C[C@@H]3[C@H](C(=O)OC)[C@H]2OC)cc1OC,–,7.94,active
OCCOCCN1CCN(C(c2ccccc2)c2ccc(Cl)cc2)CC1 (configuration not stated),–,> 20,inactive

Structure (SMILES),CC50 [µg/mL],IC50 [µg/mL],outcome
CO[C@@]1(NC(=O)[C@H](C(=O)O)c2ccc(O)cc2)C(=O)N2C(C(=O)O)=C(CSc3nnnn3C)CO[C@@H]21,–,> 20,inactive
Fc1ccc([C@@H]2CCNC[C@H]2COc2ccc3c(c2)OCO3)cc1,4.88,13.1,active
CC1CS(=O)(=O)CCN1N=Cc1ccc([N+](=O)[O-])o1 (configuration not stated),–,2.74,active
CC(=O)NS(=O)(=O)c1ccc(N)cc1,–,> 20,inactive
CNCC(O)c1ccc(O)c(OC)c1 (configuration not stated),–,> 20,inactive
CCN[C@H]1C[C@H](C)S(=O)(=O)c2sc(S(N)(=O)=O)cc21,–,> 20,inactive
COc1ccc(CC(C)(N)C(=O)O)cc1OC (configuration not stated),> 6,> 20,inactive
Cc1cc(C(=O)NNCc2ccccc2)no1,–,> 20,inactive
COc1cc(N)c(Cl)cc1C(=O)N[C@H]1CCN(CCCOc2ccc(F)cc2)C[C@H]1OC,–,9.3,active
C[N+]1(C)C2CC[C@H]1CC(OC(=O)C(CO)c1ccccc1)C2 (some centres not stated),–,> 20,inactive
Cc1cc(C)nc(NS(=O)(=O)c2ccc(N)cc2)n1,–,> 20,inactive
C=Cc1c(C)c2cc3nc(cc4[nH]c(cc5nc(cc1[nH]2)C(C)=C5CCC(=O)O)c(CCC(=O)O)c4C)[C@@]1(C)C3=CC=C(C(=O)OC)C1C(=O)OC (some centres not stated),–,> 20,active
O=C(CCCN1CCC(O)(c2ccc(Br)cc2)CC1)c1ccc(F)cc1,–,> 20,inactive
CC(C)NNC(=O)c1ccncc1,–,> 20,inactive
CN1CC[C@@]2(C)c3cc(O)ccc3N(C)[C@H]12,–,> 20,inactive
CC(C)(C)CC(C)(C)c1ccc(OCCOCC[N+](C)(C)Cc2ccccc2)cc1,–,8,active
CC(=O)Nc1ccc(O)cc1,–,> 20,inactive
O=C(CCCN1CCC(O)(c2ccc(Cl)cc2)CC1)c1ccc(F)cc1,–,> 20,inactive
CN1CC[C@]23c4ccccc4N[C@H]1[C@]21CCN(C)[C@H]3Nc2ccccc21,–,> 20,inactive
Cc1ccnc(NS(=O)(=O)c2ccc(N)cc2)n1,–,> 20,inactive

Structure (SMILES),CC50 [µg/mL],IC50 [µg/mL],outcome
CN1CCCN(C(c2ccccc2)c2ccc(Cl)cc2)CC1 (configuration not stated),> 6,19.3,active
CN(C)CCC(c1ccc(Cl)cc1)c1ccccn1 (configuration not stated),–,> 20,inactive
CC(=O)c1ccc2c(c1)N(CCCN1CCC(CCO)CC1)c1ccccc1S2,–,> 20,inactive
Nc1ccc(S(=O)(=O)Nc2ccccn2)cc1,–,> 20,inactive
C[C@H]1O[C@@H](OC2CC[C@]3(C=O)[C@H]4CC[C@]5(C)[C@@H](C6=CC(=O)OC6)CC[C@]5(O)[C@@H]4CC[C@]3(O)C2)C[C@H](O)[C@@H]1O (some centres not stated),2.54,> 20,inactive
Cc1c(N(C)CS(=O)(=O)O)c(=O)n(-c2ccccc2)n1C,–,> 20,inactive
C[C@@H]1C[C@H]2[C@@H]3C[C@H](F)C4=CC(=O)C=C[C@]4(C)[C@@]3(Cl)[C@@H](O)C[C@]2(C)[C@H]1C(=O)COC(=O)C(C)(C)C,> 6,> 20,inactive
CC(O)(P(=O)(O)O)P(=O)(O)O,–,> 20,inactive
Nc1nc2c(c(=O)[nH]1)N(C=O)C(CNc1ccc(C(=O)N[C@@H](CCC(=O)O)C(=O)O)cc1)CN2 (some centres not stated),–,> 20,inactive
Cc1cc(CC(=O)O)n(C)c1C(=O)c1ccc(Cl)cc1,–,> 20,inactive
CN(C)CCC=C1c2ccccc2CCc2ccccc21,> 6,16.2,active
CC(CN(C)C)CN1c2ccccc2Sc2ccccc21 (configuration not stated),> 6,> 20,inactive
CN[C@@H]1[C@H](O)[C@H](NC)[C@H]2O[C@@]3(O)C(=O)C[C@@H](C)O[C@H]3O[C@@H]2[C@H]1O,–,7.14,active
CC(C)CC(=O)N[C@H](C(=O)N[C@H](C(=O)N[C@@H](CC(C)C)[C@@H](O)CC(=O)N[C@@H](C)C(=O)N[C@@H](CC(C)C)[C@@H](O)CC(=O)O)C(C)C)C(C)C (Isovaleryl-VV[Sta]A[Sta]-OH),–,> 20,inactive
O=C(O)COCCN1CCN(C(c2ccccc2)c2ccc(Cl)cc2)CC1 (configuration not stated),–,> 20,inactive
C/C(=C(/CCO)SSCC1CCCO1)N(C=O)Cc1cnc(C)nc1N (configuration not stated),–,> 20,inactive
C[C@@H]1CCC[C@H](C)N1,–,> 20,inactive
C[C@H]1[C@H](C)CC[C@]2(C(=O)O)CC[C@]3(C)C(=CC[C@@H]4[C@@]5(C)CC[C@H](O)C(C)(C)[C@@H]5CC[C@]43C)[C@H]12,–,> 20,inactive
CNC(C)CCC=C(C)C (configuration not stated),–,> 20,inactive
C[N+]1(C)CCC(=C(c2ccccc2)c2ccccc2)CC1,–,> 20,inactive
